# Screening data as filed in PubChem BioAssay.
# Shown are actives, neighbours in structure and some others; about 21% of the full set was active somewhere.
# SARS PLP yeast: inhibitors of SARS-CoV papain-like protease in yeast | S. cerevisiae expressing SARS-CoV PLpro, growth rescue | 330,000 tested, 0.19% active | Potency, µM (top dose mostly 32.9 µM), for inactives: at the highest dose activity, positive = growth rescue, hits mostly activators | AID 485353; further: potency means the concentration at half of the fitted maximal effect; 0% is about no effect; nearly all actives have a fitted effect of over 55% in size
# CHX counter: counter-screen for Shiga toxin inhibitors: cycloheximide protein synthesis inhibition. cell reporter, cycloheximide protein synthesis inhibition counterscreen. max response, %. 300,000 tested, 12% active; in the data active means max response mostly above about 13%, no sharp cut-off; inactive means mostly below about 14%; further: read at 38.3 µM for the half of the compounds with a filed dose; 0% is about no effect
# Pf growth 48h: inhibits P. falciparum growth in the first generation, 48 h. P. falciparum luciferase growth in erythrocytes, 48 h. Potency, µM (top dose mostly 28.7 µM), for the others: top-dose activity change, negative = inhibition, most hits filed as inhibitors. 310,000 tested, 5.9% active. AID 504832; active means well fitted inhibition curve with a large enough effect; inconclusive means small, poorly fitted or top-dose-only effect, or another doubt; inactive means no such curve, though single readings can be large or run the other way; further: potency means the concentration at half of the fitted maximal effect; on the % scale 0 is the no-effect control and ±100 the full control effect
#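 Firefly luciferase activity from engineered P. falciparum reports growth; inhibitors lower the luminescent signal. Cultures contained 2% hematocrit erythrocytes at 0.1% final parasitemia.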
# Shiga toxin inh: blocks Shiga toxin action in Vero cells | Vero cells, Shiga toxin protein synthesis inhibition reporter | inhibition, % at 38.7 µM | 290,000 tested, 9.2% active; in the data active means inhibition mostly above about 28%, no sharp cut-off; inactive means mostly below about 43%; further: 0% is about no effect
# NS1 inh: influenza NS1 inhibition; Potency, µM (titrated, usually from 46.1 µM), for the others: at the top dose activity, positive = more growth; 270,000 tested, 0.4% active; further: potency means the concentration at half of the fitted maximal effect; actives are rising curves; nearly all actives have a fitted effect of over 50% in size
#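 A cell-based growth assay was used: compounds that relieve NS1-induced slow growth of budding yeast raise OD600. Assay medium was yeast nitrogen base with ammonium sulphate and -URA supplement, pH 6.0, with 2% galactose.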
# Pf growth 96h: inhibits malaria parasite growth, 96 h | P. falciparum luciferase reporter growth, 96 h | 320,000 tested, 6.9% active | AID 504834 | Potency, µM (highest dose often 28.7 µM), for inactives: at the top dose activity change, negative = inhibition, hits mostly inhibitors; active means well fitted inhibition curve with a large enough effect; inconclusive means small, poorly fitted or top-dose-only effect, or another doubt; inactive means no such curve, though single readings can be large or run the other way; further: potency means the concentration at half of the fitted maximal effect; on the % scale 0 is the no-effect control and ±100 the full control effect
#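 Cell-based qHTS: luciferase-tagged P. falciparum in erythrocytes (2% hematocrit, 0.05% parasitemia final) incubated with compounds for 96 hours, 37 C, 5% CO2; luciferase detection reagent then added and luminescence measured.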
# * = called active by the depositor; ? = inconclusive; · = no result shown. Unless noted, the call rests on the fitted dose curve.
SMILES,SARS PLP yeast,CHX counter,Pf growth 48h,Shiga toxin inh,NS1 inh,Pf growth 96h
COc1ccc(C(=O)CC(Nc2ccc([N+](=O)[O-])cc2)c2ccc(Cl)cc2)cc1 (configuration not stated),-10%,10*,3.3µM*,14,5%,9.3µM*
Cc1ccc(OCC(=O)N/N=C/c2cccn2C)cc1,1%,3,20%,8,7%,80%
CCCn1ncc2c(Nc3ccc(C)c(C)c3)ncnc21,-12%,47*,63%,110*,-22%,-16%
CN1CCN(c2cc(-c3cc(O)c4ncccc4c3)ccn2)CC1,1%,·,12µM*,·,·,?
COc1ccc(Cc2nnc(-c3ccccc3)o2)cc1,2%,44*,118%,43*,·,12µM*
Cc1ccc2nc(-c3ccc(NC(=O)CN4CCN(C(=O)c5ccco5)CC4)cc3)sc2c1,5%,43*,2.3µM*,136*,-2%,1.5µM*
COc1ccc(S(=O)(=O)N2CCN(C(=O)CCc3c[nH]c4ccccc34)CC2)cc1,1%,·,?,·,·,?
COc1ccc(-c2cc3ccc(O)cc3oc2=O)cc1OC,·,32*,54%,68*,-7%,36%
O=c1oc2ccccc2cc1-c1csc(Cc2nc(-c3ccc(Cl)cc3)cs2)n1,-9%,-1,18%,-8,11%,-5%
CCOc1ccccc1-n1c(CNc2ccc(F)cc2)nnc1SCC(=O)NCc1ccco1,-11%,22*,12µM*,29,23%,5%
COc1cccc2sc(Nc3nnc(-c4cccs4)o3)nc12,-15%,21*,?,74*,-123%,144%
CC(=O)Nc1ccc(S(=O)(=O)N[C@H](C(=O)O)C(C)C)cc1,-2%,-1,4%,2,-11%,-29%
Cc1ccc(SCC(=O)N2CCN(c3ccccn3)CC2)cc1,3%,18*,9%,52*,-40%,113%
COC(=O)CCC(=O)Nc1ccccc1C(=O)Nc1ccccc1,2%,-2,-3%,-5,-7%,95%
COc1ccc2c(CN3CC=C(c4ccccc4)CC3)cc(=O)oc2c1,0%,29*,?,22,·,?
NC(=O)CSc1ncnc2c1oc1ccccc12,5%,4,·,-2,-8%,-1%
COc1ccccc1NS(=O)(=O)c1ccc(N/N=C/C=C/c2ccccc2[N+](=O)[O-])c([N+](=O)[O-])c1,-1%,-2,?,7,3%,?
CCN1C[C@@H]2[C@@H]3C(=O)N(Cc4ccccc4)C(=O)[C@@H]3[C@](CC)(C1=O)N2C(=O)c1ccc(C(F)(F)F)cc1,-9%,·,·,·,·,·
COCc1ccc(CN2CCCC(C(=O)c3sccc3C)C2)o1 (configuration not stated),1%,1,14%,-9,1%,15µM*
O=C(CSc1nc2ccc(NC(=O)CSc3nnnn3Cc3ccccc3)cc2s1)Nc1ccccc1,-14%,1,13µM*,13,11%,?
O=C(c1cnc(Cl)c(Cl)c1)N1CCN(S(=O)(=O)c2ccc3ccccc3c2)CC1,-2%,·,-10%,·,·,-2%
CC(C)C(NC(=O)CCNC(=O)c1ccc([N+](=O)[O-])cc1)c1nc2ccccc2[nH]1 (configuration not stated),2%,·,6%,·,·,-7%
C[C@@H](N)C(=O)O,·,·,17µM*,·,·,19%
N/C(=N\OC(=O)C1CCCCC1)c1ccncc1,0%,11*,28%,30*,3%,-19%
O=C(Nc1ccc(Br)cc1)c1cccc(OC(=S)N2CCOCC2)c1,-4%,19*,4%,50*,2%,-7%
SMILES,SARS PLP yeast,CHX counter,Pf growth 48h,Shiga toxin inh,NS1 inh,Pf growth 96h
CC(OC(=O)c1ccco1)C(=O)NCc1cccs1 (configuration not stated),-10%,-4,0%,-4,5%,12µM*
COC(=O)/C=C1\OC(c2ccccc2)=CC1=O,-95%,-4,36%,-25,-35%,19%
COc1ccccc1C(=O)NNC(=O)C(=O)NC1CCCCC1,0%,-6,4%,-7,-9%,1%
S=C(NNc1ccnc2cc(Cl)ccc12)Nc1ccc(Cl)cc1Cl,-1%,-3,1.9µM*,1,-11%,0.74µM*
O=C(CCN1CCc2ccccc2C1)c1ccc2c(c1)OCCO2,-36%,51*,13%,95*,-57%,?
CN(C(=O)COC(=O)C12CC3CC(CC(C3)C1)C2)c1c(N)n(Cc2ccccc2)c(=O)[nH]c1=O,-5%,·,-15%,·,·,-20%
Cc1ccc(-c2nnc(-c3ccccc3)o2)cc1,-25%,49*,477%,49*,-22%,?
CCOc1ccc(NC(=O)c2ccccc2NC(=O)CN2CCCCCC2)cc1,3%,·,?,·,·,3%
Nc1ccc2ncccc2c1,10%,48*,?,136*,-4%,?
Cc1onc(-c2ccccc2)c1C(=O)N1CCN(S(=O)(=O)c2ccc(Cl)cc2)CC1,0%,-4,17%,-13,-5%,15%
C/C(=N\O)C(=O)NCc1ccccn1,-2%,-2,9%,-5,1%,52%
C[N+]1(CC2COC3(CCCCC3)O2)CCCCC1 (configuration not stated),-6%,-3,?,10,2%,-15%
Cc1cc(C)cc(NC(=S)NCCN(C2CCCCC2)C2CCCC2)c1,-1%,-2,?,4,·,?
COCc1cc(CN2CCN(C)CC2)c(O)c2ncccc12,?,-4,·,-7,?,8.3µM*
CCOc1ncccc1C(=O)Nc1nnc(C)s1,-2%,0,-15%,22,·,57%
COc1cc(/C=N/NS(=O)(=O)c2ccc(C)c([N+](=O)[O-])c2)ccc1O,1%,36*,0%,122*,·,25%
Cc1ccnc(-n2c(-c3ccccc3)nc3ccccc3c2=O)c1,1%,3,-2%,-12,8%,1%
C/C(CC(=O)Nc1ccc(Br)cc1)=N\NC(=O)Cc1csc(N)n1,0%,29*,29%,27,-2%,0%
COc1ccccc1NC(=O)N1CCN(c2ccc(F)cc2)CC1,1%,-2,-21%,5,-3%,2.3µM*
